Compound activity (PubChem BioAssay)
Anthrax LF inh2 = Bacillus anthracis LF protease inhibitors, primary screen, biochemical, multiplex microsphere, MLPCN library; Lethal factor (Bacillus anthracis), P15917; multiplex microsphere protease cleavage assay; inhibition, % at 10 µM; hit rate 0.12% among 360,000; AID 588501, 2011; note: plate controls were buffer without enzyme for full effect and enzyme alone for no effect
BoNT F protease = BoNT/F light chain protease inhibitors, primary screen, biochemical, flow cytometry, MLPCN library. Multiplex microsphere protease cleavage assay. inhibition, % at 10 µM. hit rate 0.22% among 360,000; in the data active = inhibition above about 35%, passing the limit was not always enough; inconclusive = no clear call, values can overlap the other calls; note: plate controls were buffer without enzyme for full effect and enzyme alone for no effect
BoNT A protease = BoNT/A light chain protease inhibitors, primary screen, biochemical, flow cytometry, MLPCN library; multiplex microsphere protease substrate cleavage; inhibition, % at 10 µM; hit rate 0.17% among 360,000; Botulinum neurotoxin type A light chain protease (Clostridium botulinum A str. ATCC 3502); note: plate controls were buffer without enzyme for full effect and enzyme alone for no effect
Bead autofluor = flagged as autofluorescent in microsphere protease counterscreen. compound autofluorescence counterscreen, microsphere flow cytometry; hits give high values. fluorescence intensity (no concentration beside the values). hit rate 3.1% among 360,000. AID 624483; in the data active = fluorescence intensity above about 16000; inconclusive = no clear call, values can overlap the other calls
PriA SSB inh = inhibitors of Klebsiella pneumoniae PriA binding to SSB C-terminal tail, primary screen, biochemical, AlphaScreen; PriA–SSB C-terminal tail interaction (Klebsiella pneumoniae); AlphaScreen SSBct-PriA binding, biotinylated peptide; inhibition, % at 33 µM; hit rate 0.6% among 430,000; AID 1272365, 2023; in the data active = inhibition mostly above about 37%, no sharp cut-off; inactive = mostly below about 20%;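 note: plate controls were negative control peptide for no effect and reference peptide for full effect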
* hit, by the source's call; ? = inconclusive; . = no result given. In the library only some 3.1% were active in any assay of this set; here they are far more common. Cut-off read from the data, not from the text of the source, unless noted: active = inhibition above about 30%; inconclusive = no clear call, values can overlap the other calls; inactive = below that.

SMILES	Anthrax LF inh2	BoNT F protease	BoNT A protease	Bead autofluor	PriA SSB inh
Cc1noc(C)c1S(=O)(=O)N1CCN(c2nc3c(C(F)(F)F)cccc3s2)CC1	.	.	.	.	-22
CC(C)n1nnnc1-c1cccc(Cl)c1	-20	8	7	17953*	-18
CC1=CC(C)(C)N(C(=O)CSc2nnc(N)s2)c2cc(C)c(C)cc21	-1	-3	0	23062*	3
COc1cc(NC(=O)CN2C(=O)NC(c3ccccc3)(c3ccccc3)C2=O)cc(OC)c1	-3	0	1	5395	45*
Cc1ccc(C2C(C#N)=C(N)Oc3cc(N)ccc32)cc1 (stereo not given)	-10	?	-2	3919	7
CC(C)N(C(=O)CSc1nnc(-c2ccccc2)n1N)c1ccccc1	.	.	.	.	-20
CCc1ccccc1NC(=O)c1cc(C)oc1C	.	.	.	.	-6
NS(=O)(=O)c1ccc(Nc2nc(-c3ccc(O)cc3)cs2)cc1	-1	-2	-2	21481*	22
Cc1cc2ncc3c(n2n1)CCN(C(=O)CCc1c(C)noc1C)C3	.	.	.	.	1
O=C(CCc1csc(NC(=O)c2ccccc2)n1)NCc1ccc2c(c1)OCO2	.	.	.	.	-3
Nc1c(N2CCOCC2)cc(Cl)c2nonc12	-2	-3	?	23187*	3
COc1ccccc1C(=O)Nc1ccc(S(=O)(=O)N2CCCC2)cc1	-4	-2	?	16385*	-17
CCSc1ccccc1C(=O)N1CCN(Cc2ccc3c(c2)OCO3)CC1	-9	0	3	22336*	-8
Cc1ccc(Cc2nnc(NC(=O)c3ccc(C(F)(F)F)cc3)o2)cc1	.	.	.	.	-2
COC(=O)[C@H](CC(C)C)NC(=O)Nc1ccc2c(c1)OCCO2	1	-1	-1	22561*	1
CCOC(=O)c1sc(-c2ccc(OC)cc2)cc1N	-6	0	0	2500	-16
COc1ccc(CNC(=O)CCCn2c(SCC#N)nc3cc4c(cc3c2=O)OCO4)cc1	-1	0	3	21923*	2
Cc1ccc(C(=O)Nc2ccc(SCC(=O)NCc3ccccc3)nn2)cc1	.	.	.	.	-12
CCCSc1nnc(C(C)C)n1N	-1	3	?	22250*	5
O=c1c(SCc2cccc([N+](=O)[O-])c2)nccn1-c1ccc(Br)cc1	.	.	.	.	11
CC(C(=O)N=c1sc2ccccc2n1C)N1C(=O)C2CC=CCC2C1=O (stereo not given)	-1	3	3	21549*	-8
O=C(Nc1ccc(F)c(F)c1)c1cnc(-c2ccccc2)nc1-c1ccccc1	?	?	?	?	-8
Cc1ccc(NC(=O)CC2SC3=NCCN3C2=O)cc1 (stereo not given)	0	0	2	22351*	-4
S=C1NC2=C(CCCC2)C2(CCCCC2)N1	1	3	0	3131	2
Cc1ccc(CNC(=O)C2CC(=O)OC23CCCC3)c(C)c1 (stereo not given)	-3	2	0	16440*	-10
SMILES	Anthrax LF inh2	BoNT F protease	BoNT A protease	Bead autofluor	PriA SSB inh
Nc1nnc(SCC(=O)Nc2nccs2)s1	7	22	3	3694	-13
CN1CCc2c(sc(N)c2C(=O)O)C1	-4	-3	3	3274	-9
CC(NC(=O)Nc1ccc(Cl)cc1)C1CCCO1 (stereo not given)	0	-3	0	2068	-2
O=C(CSCc1cccc(Br)c1)N1CCOCC1	-1	-5	-2	23815*	-11
O=C1CC(c2ccccc2Cl)C2=C(COC2=O)N1 (stereo not given)	-1	2	0	23482*	-30
COc1ccc(-n2c(O)c(C=Nc3ccccc3)c3ccccc3c2=O)cc1	-8	-5	-1	3597	-9
COCc1nnc(NC(=O)CCSc2ccccc2)s1	-3	0	?	20338*	-1
CCOC(=O)Cc1cc(=O)c2c(=O)n(-c3ccccc3)[nH]c2[nH]1	-2	2	2	22135*	-5
COc1ccc(CNc2nc3c(c(=O)n(Cc4ccc(F)cc4)c(=O)n3C)n2C)cc1	-5	-1	?	21752*	8
O=C(COc1ccccc1F)NCc1ccnc(-c2ccsc2)c1	.	.	.	.	-8
O=C(CSc1nccn1C1CCCC1)NCc1ccc(F)cc1	.	.	.	.	-5
COc1ccc(CNC(=O)c2noc3c2CCCCC3)cc1	-4	-2	-1	21035*	3
CCCn1nnnc1-c1cc(Cl)cc(Cl)c1	1	0	0	10923	-19
COc1ccc(OC)c(NC(=O)Nc2ccc(Cl)cc2)c1	0	-2	-1	6037	16
CCOc1ccc(N2C(=O)/C(=C\c3cccs3)C(=O)NC2=S)cc1	.	.	.	.	-10
CC(C)Oc1ccc(C(=O)NCCn2ncc3c(NCc4ccc(F)cc4)ncnc32)cc1	.	.	.	.	-10
O=C1NC(=S)N(S(=O)(=O)c2c(Cl)cccc2Cl)C1Cc1ccccc1 (stereo not given)	.	.	.	.	86*
CCCNS(=O)(=O)c1ccc(N)cc1	.	.	.	.	-6
Cc1cc2c(n1-c1ccc(Br)cc1)CC(C)(C)CC2=O	-2	0	0	16349*	-8
CS(=O)(=O)NC1CCN(Cc2ccccc2)CC1	1	-5	?	22396*	-5
O=C(/C=C/c1ccco1)Nc1sc2c(c1C(=O)O)CCC2	-4	-4	-1	16426*	5
CCN(CC)CCCNC(=O)Cn1nc(-c2ccccc2)ccc1=O	-2	0	1	20162*	-19
CN(CC(=O)NCC#CCOc1cccc(C(F)(F)F)c1)S(C)(=O)=O	.	.	.	.	-11
CCOC(=O)Nc1cccc(C(=O)O)c1	-1	0	0	3164	0
Oc1ccc(N2CCN(Cc3ccc(OCCCN4CCCCC4)cc3)CC2)cc1	-8	-23	-2	5173	55*
SMILES	Anthrax LF inh2	BoNT F protease	BoNT A protease	Bead autofluor	PriA SSB inh
COC(=O)c1cc(OC)c(OC)cc1NC(=O)c1c(-c2ccccc2Cl)noc1C	0	5	3	21663*	-5
O=C(Cc1ccccc1)NN=Cc1ccc(Br)o1	.	.	.	.	1
O=C(Nc1cccc(O)c1)c1ccc(Br)cc1	-7	4	3	21990*	7
O=C([C@@H]1CCCN1S(=O)(=O)c1ccc(F)cc1)N(Cc1ccco1)c1nc2ccccc2s1	.	.	.	.	-13
O=C(COC(=O)c1ccc(O)cc1O)Nc1nnc(-c2ccccc2)o1	?	?	-8	?	57*
O=C(Nc1cccc(O)c1)c1cccc(S(=O)(=O)N2CCCCCC2)c1	10	-4	2	3670	1
Cc1csc(NC(=O)Cc2csc(Nc3ccc(OC(F)(F)F)cc3)n2)n1	.	.	.	.	6
COc1cc(N2CCCC2)c(OC)cc1/C=C(/C#N)c1ccc(F)cc1	-6	35*	1	7730	33
Cc1ccc(C(=C2C3C=CC2C2C(=O)NC(=O)C32)c2ccc(C)cc2)cc1 (stereo not given)	-1	3	1	20213*	-1
Cc1ccc2nc(NC(=O)CSc3nccn3Cc3ccco3)sc2c1	.	.	.	.	30
